In assay [1] the target is Acetylcholinesterase (Homo sapiens) (UniProt P22303). The assay is described as follows: Acetylcholinesterase (AChE) small molecule antagonists: colormetric cell-based qHTS assay (AID 1347395). Also: nearly all actives have a fitted effect of over 30% in size. Also: potency is read from the fitted curve at half-maximal effect. The gist of the method: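 In this cell-based qHTS, attached SH-SY5Y cells were treated with test chemicals for 30 min, after which acetylthiocholine hydrolysis was followed by DTNB colour development over 90 min at 37 C.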
On the technique in general: In qHTS, concentration-response curves come from the screen itself.

For assay [2] the target is unchanged. The assay is described as follows: Acetylcholinesterase (AChE) small molecule antagonists: enzyme-based qHTS assay (AID 1347397). Also: nearly all actives have a fitted effect of over 55% in size. The settings on record: Potency: AChE enzyme activity inhibition; outcome: AChE enzyme activity inhibition. In short, it runs like this: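 Human recombinant acetylcholinesterase; substrate acetylthiocholine; thiocholine quantified with DTNB (colorimetric). Compound preincubation 30 min RT; reaction 10 min RT.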

For assay [3] the target is unchanged. The assay is described as follows: Acetylcholinesterase (AChE) small molecule antagonists: enzyme-based qHTS assay with human liver microsomes (AID 1347399). Also: nearly all actives have a fitted effect of over 60% in size. The following applies: Potency: qHTS inhibition; outcome: qHTS inhibition. The gist of the method:
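Recombinant human AChE (50 mU/mL in the enzyme mix) and human liver microsomes (0.25 mg/mL final) were preincubated with compound and NADPH (0.25 mg/mL final) for 30 min at 37 C. Acetylthiocholine/DTNB was then added; thiocholine was read colorimetrically after 10 min at room temperature.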

A short description of assay [4]: qHTS assay for small molecule agonists of the p53 signaling pathway (AID 651631). Also: nearly all actives have a fitted effect of over 15% in size. The gist of the method: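 Quantitative high-throughput format: 4,000 p53RE-bla HCT-116 cells/well, 5 h pre-incubation, 16 h compound exposure at 37 °C, 2 h room-temperature substrate step, fluorescence intensity measured.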
Another assay addresses Aromatase (Homo sapiens) (UniProt P11511). Kind of assay: qHTS assay to identify aromatase inhibitors (AID 743083; active = well fitted curve in the direction sought with a large enough effect in the repeat runs; an effect the other way counts as inactive or inconclusive; also: series mostly up to about 70 µM; nearly all actives have a fitted effect of over 55% in size).
Assay [5] concerns the target Aryl hydrocarbon receptor (Homo sapiens) (UniProt P35869). Kind of assay: qHTS assay to identify small molecule that activate the aryl hydrocarbon receptor (AhR) signaling pathway (AID 743085; active = well fitted curve in the direction sought with a large enough effect in the repeat runs; an effect the other way counts as inactive or inconclusive;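 also: HG2L7.5c1 human HepG2 liver cells with stably integrated DRE-driven firefly reporter; series mostly up to about 70 µM; nearly all actives have a fitted effect of over 15% in size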). In short, it runs like this: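 24 h compound exposure, 37C, HepG2-derived HG2L7.5c1 cells with DRE-responsive luciferase. Readouts: fluorescence viability, then luminescence at room temperature after 30 min.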

Assay [6] is described as follows: qHTS assay for small molecule activators of the heat shock response signaling pathway (AID 743210; active = well fitted activation curve with a large enough effect in the signal ratio in the repeat runs, with a control signal flat, not every such curve was filed as active; the % refers to the signal ratio;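 also: HeLa cells with beta-lactamase reporter driven by heat shock elements; series mostly up to about 63 µM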). The gist of the method:
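Reporter gene assay: HeLa cells stably bearing an HSE-bla construct, compound treatment 5 h at 37 C, LiveBLAzer substrate 2.5 h at RT, fluorescence intensity.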

Assay [7] deals with Acetylcholinesterase (Homo sapiens) (UniProt P22303). The assay is described as follows: Acetylcholinesterase (AChE) small molecule antagonists: fluorescence cell-based qHTS assay (AID 1347398). Also: nearly all actives have a fitted effect of over 50% in size. The following applies: Potency: AChE activity; outcome: AChE activity. The gist of the method:
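Thiocholine generated from acetylthiocholine by SH-SY5Y cell AChE is detected with Thiolite Green (Ex/Em 490/520 nm) after 40 min at room temperature, following 30 min compound pretreatment at 37 C.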

The structures appear in SMILES notation. Records with an inconclusive call do not appear. Active and inactive are the calls of the source. Unless noted, calls follow the shape of the full dose curve.

Chain of Acetylcholinesterase (Homo sapiens) (P22303 whole entry, looked up): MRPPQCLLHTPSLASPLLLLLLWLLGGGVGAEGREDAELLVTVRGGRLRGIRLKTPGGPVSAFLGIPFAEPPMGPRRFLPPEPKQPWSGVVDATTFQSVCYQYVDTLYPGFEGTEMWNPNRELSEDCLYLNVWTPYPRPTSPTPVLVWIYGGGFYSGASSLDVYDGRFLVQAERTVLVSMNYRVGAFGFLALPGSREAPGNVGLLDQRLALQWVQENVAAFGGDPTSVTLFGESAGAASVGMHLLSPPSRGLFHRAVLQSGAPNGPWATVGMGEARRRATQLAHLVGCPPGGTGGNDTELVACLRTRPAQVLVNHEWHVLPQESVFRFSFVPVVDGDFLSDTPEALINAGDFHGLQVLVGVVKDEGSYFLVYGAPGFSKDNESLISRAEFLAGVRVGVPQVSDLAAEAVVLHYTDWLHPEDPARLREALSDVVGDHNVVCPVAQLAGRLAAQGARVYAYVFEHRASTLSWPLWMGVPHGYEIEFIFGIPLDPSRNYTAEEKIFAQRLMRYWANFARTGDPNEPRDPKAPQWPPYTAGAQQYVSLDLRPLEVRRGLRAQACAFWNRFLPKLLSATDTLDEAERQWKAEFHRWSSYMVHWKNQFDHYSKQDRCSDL
Chain of Aromatase (Homo sapiens) (P11511 whole entry, looked up): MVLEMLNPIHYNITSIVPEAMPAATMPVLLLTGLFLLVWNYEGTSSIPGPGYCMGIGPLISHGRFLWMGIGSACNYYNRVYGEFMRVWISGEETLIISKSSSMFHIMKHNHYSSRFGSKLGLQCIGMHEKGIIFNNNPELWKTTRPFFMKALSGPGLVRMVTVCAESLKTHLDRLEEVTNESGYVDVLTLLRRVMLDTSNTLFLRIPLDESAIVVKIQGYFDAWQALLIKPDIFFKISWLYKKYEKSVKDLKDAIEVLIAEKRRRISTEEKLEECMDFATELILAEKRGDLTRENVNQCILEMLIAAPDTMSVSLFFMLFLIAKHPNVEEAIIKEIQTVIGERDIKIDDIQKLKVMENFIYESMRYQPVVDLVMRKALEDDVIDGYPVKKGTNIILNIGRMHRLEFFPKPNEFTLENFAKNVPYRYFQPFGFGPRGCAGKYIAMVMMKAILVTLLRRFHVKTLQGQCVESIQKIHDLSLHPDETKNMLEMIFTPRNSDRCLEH
Chain of Aryl hydrocarbon receptor (Homo sapiens) (P35869 whole entry, looked up): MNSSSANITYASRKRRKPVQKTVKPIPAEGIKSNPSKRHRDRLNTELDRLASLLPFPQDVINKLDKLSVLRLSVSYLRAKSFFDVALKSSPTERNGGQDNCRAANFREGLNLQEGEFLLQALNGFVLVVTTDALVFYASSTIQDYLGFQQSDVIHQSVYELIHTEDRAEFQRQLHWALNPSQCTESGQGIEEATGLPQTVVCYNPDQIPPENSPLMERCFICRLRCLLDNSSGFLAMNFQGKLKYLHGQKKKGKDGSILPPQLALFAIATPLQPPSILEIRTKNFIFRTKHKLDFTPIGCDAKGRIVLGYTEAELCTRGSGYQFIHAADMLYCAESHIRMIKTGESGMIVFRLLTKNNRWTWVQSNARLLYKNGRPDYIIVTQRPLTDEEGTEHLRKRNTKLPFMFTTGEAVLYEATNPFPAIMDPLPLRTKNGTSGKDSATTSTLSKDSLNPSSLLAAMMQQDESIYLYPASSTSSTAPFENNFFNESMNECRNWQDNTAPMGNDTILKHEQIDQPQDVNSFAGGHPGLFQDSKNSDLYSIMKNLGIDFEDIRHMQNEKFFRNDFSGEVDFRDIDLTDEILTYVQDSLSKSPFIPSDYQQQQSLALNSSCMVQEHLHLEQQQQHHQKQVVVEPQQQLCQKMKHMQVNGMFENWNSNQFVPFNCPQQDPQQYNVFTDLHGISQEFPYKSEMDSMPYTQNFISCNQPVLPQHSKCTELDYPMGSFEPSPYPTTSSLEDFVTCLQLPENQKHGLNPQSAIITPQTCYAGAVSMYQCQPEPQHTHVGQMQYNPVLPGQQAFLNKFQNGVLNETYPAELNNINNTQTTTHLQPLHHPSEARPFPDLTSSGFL

On to `COc1cc(C(C)=O)ccc1OCCCN1CCC(c2noc3cc(F)ccc23)CC1`, for which the Potency in assay [1] is 19.5 µM (active). Also, the Potency result in assay [2] and in assay [3] was “inactive” throughout.

In the case of `CC[N+](C)(CC)CCOC(=O)C1c2ccccc2Oc2ccccc21`, the Potency entry in assay [1], in assay [2] and in assay [3] was “inactive” throughout.

In the case of `CC(=O)CC(C)C`, the Potency entry (in assay [4]; with Aromatase (Homo sapiens); in assay [1]; in assay [2]; in assay [7]; in assay [3]) was “inactive” in each case. Moreover, the compound was classed as inactive in assay [5] and in assay [6].

Regarding `CCC(CO)(CO)[N+](=O)[O-]`, the Potency result in assay [1], in assay [2] and in assay [3] was “inactive” throughout.

Consider `O=C1[C@H]2CCCC[C@H]2C(=O)N1CCCCN1CCN(c2nsc3ccccc23)CC1`, for which the Potency result in assay [1], in assay [2] and in assay [3] was “inactive” each time.

Source of the values: PubChem BioAssay (Tox21).
